A short description of assay [1]: VALA_TUBHUV_Agonist_CellCount: Viability Assessment in the VALA Sciences human Umbilical Vein Endothelial Tubule Formation (TUBHUV) Agonism Assay (AID 2284309; active means hit-call score of the fitted dose curve at least 0.9, where 1 is the maximum). The procedure, abridged:
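Viability endpoint by fluorescent imaging of fixed nuclear/CD31-stained HUVEC–HDF co-cultures. Readout is cell count, fitted upward against 0.1% DMSO. Compound exposure was 72 h in 10 ng/ml VEGF, after 3-day co-culture priming.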

A short description of assay [2]: VALA_TUBHUV_Antagonist_CellCount: Viability Assessment in the VALA Sciences human Umbilical Vein Endothelial Tubule Formation (TUBHUV) Antagonism Assay (AID 2284310; active means hit-call score of the fitted dose curve at least 0.9, where 1 is the maximum). The protocol: VALA_TUBHUV_Antagonist is a cell-based, multiplexed assay that uses human umbilical vein endothelial cells (HUVEC). Measurements were taken 72 hours after chemical dosing in a 96-well plate.VALA_TUBHUV_Antagonist_CellCount is the one of two assay components measured from the VALA_TUBHUV_Antagonist assay. It is designed to make measurements of viability, a form of viability reporter, as detected with fluorescence intensity signals by HCS Fluorescent Imaging technology. Data from the assay component VALA_TUBHUV_Antagonist_CellCount was analyzed at the endpoint, VALA_TUBHUV_Antagonist_CellCount, in the positive analysis fitting direction relative to DMSO as the negative control and baseline of activity. Using a type of viability reporter, loss-of-signal activity can be used to understand viability. To generalize the intended target to other relatable targets, this assay endpoint is annotated to the cell cycle intended target family, where the subfamily is cell count.
This HUVEC-HDF assay was designed to detect chemical suppression of tubulogenesis, i.e. antagonism. To measure tubulogenesis antagonism, HUVEC cells were co-cultured with HDF cells at a 1:3 ratio for 3-days in 10 ng/ml VEGF (i.e., favorable conditions with growth factors), then changed to assay medium containing 10 ng/ml VEGF and ToxCast compounds for an additional 3-day period. […]

In a further assay the test system is IYD (gene 389434). In words: CCTE_GLTED_hIYD: CCTE's human Iodotyrosine Deiodinase (xIYD) Inhibition Assay, Great Lakes Toxicology and Ecology Division (GLTED) Lab (AID 2284317; active means hit-call score of the fitted dose curve at least 0.9, where 1 is the maximum;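 further: cell-free human IYD enzyme made in baculovirus insect cells; iodide freed from monoiodotyrosine measured by cerium arsenite color change at 420 nm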). The procedure, abridged: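 Cell-free; baculovirus/insect-cell hIYD + MIT substrate + chemical, 3 h. Dowex column cleanup, then Ce4+/As3+ Sandell-Kolthoff read at A420 nm. Triplicate plates; normalized to 3-nitro-L-tyrosine (positive) and DMSO/NaOH (solvent).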

Assay [3] is described as follows: CCTE_Deisenroth_5AR_NBTE_donor: CCTE's 5alpha-reductase NanoBRET Target Engagement Assay […], Deisenroth Lab (AID 2284319). Conditions: actives raise or lower the signal. Summed up:
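HEK293T cells were reverse transfected with an SRD5A2-NanoLuc vector for 20 h, exposed to test chemical (8 points, 10 nM - 29.9 uM) for 3 h, then testosterone tracer for 2 h more. Donor luminescence (460 nm) was read; bidirectional fit versus DMSO.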

The nature of assay [4]: IUF_NPC2-5_cell_number_120hr: Cell Number Assessment at 120 hours in the Leibniz Research Institute for Environmental Medicine (IUF) Neural Progenitor Cell Migration and Differentiation Assay (NPC2-5) (AID 2284308).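 Further: count of Hoechst-stained nuclei in migration zone around plated human neural progenitor spheres.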 Summed up:
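Seven-point serial dilutions plus solvent control were applied to plated 0.3 mm hNPC spheres at differentiation start, with medium half-replaced at day 3. Nuclei positive for Hoechst in the migration zone were enumerated at 120 h.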

Assay [5] can be described thus: IUF_NPC2-5_viability_120hr: Viability Assessment at 120 hours in the Leibniz Research Institute for Environmental Medicine (IUF) Neural Progenitor Cell Migration and Differentiation Assay (NPC2-5) (AID 2284312). The procedure, abridged:
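Human fetal neural progenitor spheres (0.3 mm) plated on poly-D-lysine/laminin in N2 differentiation medium, exposed 120 h with half-medium refresh at day 3. Viability by alamar blue resazurin fluorescence; 7 concentrations, DMSO max 0.1%.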

Assay [6] can be described thus: CCTE_Mundy_HCI_iCellGluta_NOG_NeuriteLength: CCTE's Neurite Outgrowth Assay in iCellGluta cells for Neurite Length, Mundy Lab (AID 2284318; active means hit-call score of the fitted dose curve at least 0.9, where 1 is the maximum). The procedure, abridged: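 Automated high-content imaging of betaIII-tubulin (Alexa Fluor-488) and Hoechst-stained cells gave neurite length, normalized to the DMSO baseline.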
A short description of assay [7]: VALA_TUBIPS_Agonist_TubuleLength: VALA Sciences human iPS-derived Endothelial Tubule Formation (TUBIPS) Agonism Assay (AID 2284311; active means hit-call score of the fitted dose curve at least 0.9, where 1 is the maximum). Summed up: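 Agonist-mode readout is the gain in imaged tubule length versus DMSO baseline. It was measured by fluorescence high-content imaging 72 h after dosing human iPSC-derived endothelial cells.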
A short description of assay [8]: VALA_TUBIPS_Antagonist_TubuleLength: VALA Sciences human iPS-derived Endothelial Tubule Formation (TUBIPS) Antagonist Assay (AID 2284313; active means hit-call score of the fitted dose curve at least 0.9, where 1 is the maximum). The procedure, abridged:
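Tubule length was quantified by high-content imaging of CD31- and nuclear-stained cells, with 0.1% DMSO as neutral and 100 uM suramin as inhibition control. Compounds were applied for 3 days, in 10 ng/ml VEGF, to cultures pre-grown 3 days.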

Assay [9] is described as follows: VALA_MIGHUV2_WoundArea: VALA Sciences human Umbilical Vein Endothelial Cell Migration (MIGHUV) Assay, Area of Scratch Wound after Recovery (AID 2284316; active means hit-call score of the fitted dose curve at least 0.9, where 1 is the maximum). Summed up:
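Wound-area endpoint read by fluorescence imaging of Hoechst-stained nuclei after a 24 h recovery period following scratch of HUVEC monolayers (9000 cells/well). Chemicals dosed within 30 min post-scratch, triplicate 6-point series, 0.1% DMSO vehicle; Cytochalasin D positive control.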

Where “and” joins values, the source holds several entries; their conditions need not be identical. Equal values may be shown once. Inconclusive results are not listed. Some compounds were tested as several samples or in several runs, with calls that do not always agree. Calls of active or inactive are those of the source. How the source made its calls, unless noted: active means hit-call score of the fitted dose curve at least 0.9, where 1 is the maximum; inactive means score below 0.9.

Consider `Oc1cc(Cl)ccc1Oc1ccc(Cl)cc1Cl`, for which the result in [1] and in [2] was inactive. Also, the half-maximal activity concentration (AC50) in the assay on IYD (gene 389434) is 37.2 µM (active) and 55.2 µM (active) and 24.3 µM (active).

`CCCN(CCC)c1c([N+](=O)[O-])cc(C(F)(F)F)cc1[N+](=O)[O-]`: the compound was called inactive in assay [3].

Consider `CCC(C)(NC(=O)c1cc(Cl)c(C)c(Cl)c1)C(=O)CCl` (stereo unspecified), for which, in assay [3], the compound was called inactive.

Consider `CNC(=O)CSP(=S)(OC)OC`, for which the call in assay [4], in assay [5] and in assay [6] was inactive.

As for `O=S1OCC2C(CO1)C1(Cl)C(Cl)=C(Cl)C2(Cl)C1(Cl)Cl` (stereo unspecified), the compound was classed as inactive in assay [4], in assay [5] and in assay [3]. Besides, the AC50 in [6] was 8.78 µM (active).

`CCC(C)Nc1c([N+](=O)[O-])cc(C(C)(C)C)cc1[N+](=O)[O-]` (stereo unspecified): the outcome in assay [3] was inactive.

For the compound `O=C1c2ccccc2C(=O)N1SC(Cl)(Cl)Cl`, the call in [3] was inactive.

For `CC(C)N(C(=O)COc1nnc(C(F)(F)F)s1)c1ccc(F)cc1`, the compound was classed as inactive in assay [4], in [5] and in [6].

In the case of `CC1(C)C(C=C(Cl)Cl)C1C(=O)OC(C#N)c1ccc(F)c(Oc2ccccc2)c1` (stereo unspecified), the result in assay [4], in assay [5] and in assay [6] was inactive. Further, in assay [6], the AC50 is 9.9 µM (active).

Regarding `O=C(O)COc1ccc(Cl)cc1Cl`, the result in assay [4], in assay [5] and in assay [6] was inactive.

For the compound `COP(=O)(OC)OC=C(Cl)Cl`, the AC50 is 15 µM (active) in assay [4], 29.7 µM (active) in assay [5] and 12.9 µM (active) in assay [6].

For `CCCN(CCOc1c(Cl)cc(Cl)cc1Cl)C(=O)n1ccnc1`, the compound was classed as inactive (with IYD (gene 389434); in assay [3]).

Regarding `O=C(O)C(F)(F)C(F)(F)C(F)(F)C(F)(F)C(F)(F)C(F)(F)C(F)(F)F`, the compound was classed as inactive in [4], in assay [5] and in assay [6].

Turning to `O=S(=O)(O)C(F)(F)C(F)(F)C(F)(F)C(F)(F)C(F)(F)C(F)(F)C(F)(F)C(F)(F)F`, the AC50 in assay [4] was 73 µM (active); in the assay on IYD (gene 389434), 59 µM (active) and 90.4 µM (active). The result in assay [4], in assay [1], in [7], in assay [5], in [8] and in assay [9] was inactive. Also, the result (in the assay with IYD (gene 389434); in assay [6]) was inactive.

With `COP(=S)(OC)Oc1ccc([N+](=O)[O-])cc1`, the call in assay [4] and in [5] was inactive. Moreover, in [6], the AC50 was 21.6 µM (active).

Take `CC[C@H](C)[C@H]1O[C@]2(C=C[C@@H]1C)C[C@@H]1C[C@@H](C/C=C(\C)[C@@H](O[C@H]3C[C@H](OC)[C@@H](O[C@H]4C[C@H](OC)[C@@H](O)[C@H](C)O4)[C@H](C)O3)[C@@H](C)/C=C/C=C3\CO[C@@H]4[C@H](O)C(C)=C[C@@H](C(=O)O1)[C@]34O)O2` (tested in a mixture with another compound): the AC50 in [4] is 7.63 µM (active); in assay [5], 8.02 µM (active); in [6], 3.44 µM (active).

`CCOCN(C(=O)CCl)c1c(C)cccc1CC`: the compound was called inactive in the assay with IYD (gene 389434).

Turning to `CCC(C)(C)C(=O)OC1=C(c2ccc(Cl)cc2Cl)C(=O)OC12CCCCC2`, the call in [4] and in assay [5] was inactive. The AC50 in assay [6] was 21.9 µM (active).

Turning to `O=[N+]([O-])/N=C1\NCCN1Cc1ccc(Cl)nc1`, the outcome in assay [4], in assay [5] and in assay [3] was inactive. Also, in assay [6], the AC50 was 15 µM (active).

Turning to `CC1(c2ccc(Oc3ccccc3)cc2)OC(=O)N(Nc2ccccc2)C1=O` (stereo unspecified), the compound was called inactive in assay [4], in assay [5], in assay [6] and in assay [3].

`ClC1C(Cl)C(Cl)C(Cl)C(Cl)C1Cl` (stereo unspecified): in assay [3], the call was inactive.

(Values after PubChem BioAssay (EPA / NIEHS).)
